This is part of a sample that, as a whole, favours compounds with a hit. Of some 83,000 tested, about 20% had one in any assay.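 Results are percent growth after 48 hours of single-concentration exposure. 100 means growth as in untreated cells, lower positive values show inhibition; negative values down to -100 show cell death.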 Active and inactive are the calls of the source. The calls were made as follows: active = growth percent below 10; inactive = the rest.
Legend:
Assay in all cases: NCI-60 one-dose screen, 48 h (100 = growth as untreated, 0 = no growth, -100 = all killed)
Conditions in all cases: 10 µM unless noted
DU-145 prostate = test system: DU-145 prostate
K-562 leukemia = test system: K-562 leukemia
MALME-3M melanoma = test system: MALME-3M melanoma
MDA-MB-231 breast = test system: MDA-MB-231 breast
RXF 393 renal = test system: RXF 393 renal
SF-268 CNS = test system: SF-268 CNS
SF-295 CNS = test system: SF-295 CNS
SF-539 CNS = test system: SF-539 CNS
UACC-257 melanoma = test system: UACC-257 melanoma
M14 melanoma = test system: M14 melanoma
HCT-15 colon = test system: HCT-15 colon
HT29 colon = test system: HT29 colon
SNB-75 CNS = test system: SNB-75 CNS
SNB-19 CNS = test system: SNB-19 CNS
U251 CNS = test system: U251 CNS
PC-3 prostate = test system: PC-3 prostate
SK-MEL-5 melanoma = test system: SK-MEL-5 melanoma
LOX IMVI melanoma = test system: LOX IMVI melanoma
SK-MEL-28 melanoma = test system: SK-MEL-28 melanoma
UACC-62 melanoma = test system: UACC-62 melanoma

Measured: growth

COc1cc(OC)cc(C2C(C#N)=C(N)Oc3c2ccc2ccc(O)cc32)c1 (centres undefined)
inactive: DU-145 prostate 10.9% | MALME-3M melanoma 39.3% | MDA-MB-231 breast 10.9% | RXF 393 renal 24.1% | SF-268 CNS 15.9% | SF-295 CNS 22.9% | UACC-257 melanoma 69.4% | SNB-75 CNS 72% | SNB-19 CNS 26.9% | U251 CNS 12.8% | PC-3 prostate 17.6% | SK-MEL-28 melanoma 48.6%
active: K-562 leukemia 6.22% | SF-539 CNS -9% | M14 melanoma 5.6% | HCT-15 colon 4.56% | HT29 colon 7.81% | SK-MEL-5 melanoma -45.6% | LOX IMVI melanoma 0.698%

CN(C)c1ccc(/C=C/C(=O)c2ccccc2)cc1
inactive: DU-145 prostate 95.9% | K-562 leukemia 32% | MALME-3M melanoma 82.5% | MDA-MB-231 breast 103% | RXF 393 renal 93.8% | SF-268 CNS 89.7% | SF-295 CNS 92.7% | SF-539 CNS 89.3% | UACC-257 melanoma 62.9% | M14 melanoma 76% | HCT-15 colon 62.1% | HT29 colon 62.5% | SNB-75 CNS 100% | SNB-19 CNS 90.4% | U251 CNS 69.3% | PC-3 prostate 71.6% | SK-MEL-5 melanoma 89.3% | LOX IMVI melanoma 78.3% | SK-MEL-28 melanoma 96.8%

Cc1c2cc[nH]c(=O)c2c(C)c2c1[nH]c1ccc(OC(=O)c3ccccc3)cc12
inactive: DU-145 prostate 34% | K-562 leukemia 36.2% | MALME-3M melanoma 20% | MDA-MB-231 breast 34% | RXF 393 renal 37.4% | SF-268 CNS 40% | SF-295 CNS 31.6% | SF-539 CNS 17.1% | UACC-257 melanoma 11.2% | M14 melanoma 33.7% | HCT-15 colon 27.9% | HT29 colon 34.1% | SNB-75 CNS 39.9% | SNB-19 CNS 45% | U251 CNS 29.2% | PC-3 prostate 35.9% | UACC-62 melanoma 28.5% | SK-MEL-28 melanoma 25.2%
active: SK-MEL-5 melanoma -26.9%

N#CCC1=NC(c2cccs2)=Nc2ccccc2S1
inactive: DU-145 prostate 109% | K-562 leukemia 86.5% | MALME-3M melanoma 99% | MDA-MB-231 breast 90.1% | RXF 393 renal 105% | SF-268 CNS 94% | SF-295 CNS 103% | SF-539 CNS 101% | UACC-257 melanoma 94.4% | M14 melanoma 94% | HCT-15 colon 109% | HT29 colon 89.5% | SNB-75 CNS 94% | SNB-19 CNS 87.9% | U251 CNS 87.7% | PC-3 prostate 71.1% | SK-MEL-5 melanoma 93.8% | UACC-62 melanoma 70.1% | SK-MEL-28 melanoma 88.4%

CCOC(=O)c1c(C)c2c(n1C)CSc1cc(S(=O)(=O)c3ccccc3)c(=O)[nH]c1-2
active: HT29 colon 0.904% [100 µM] | SK-MEL-5 melanoma -6.57% [100 µM] | UACC-62 melanoma 1.08% [100 µM]
inactive: DU-145 prostate 25.8% [100 µM] | K-562 leukemia 31% [100 µM] | MALME-3M melanoma 73.2% [100 µM] | MDA-MB-231 breast 31.1% [100 µM] | RXF 393 renal 44.3% [100 µM] | SF-268 CNS 40.5% [100 µM] | SF-295 CNS 27.2% [100 µM] | SF-539 CNS 28.9% [100 µM] | UACC-257 melanoma 41.9% [100 µM] | M14 melanoma 23.7% [100 µM] | HCT-15 colon 24.7% [100 µM] | SNB-75 CNS 32.1% [100 µM] | SNB-19 CNS 43.3% [100 µM] | U251 CNS 35.7% [100 µM] | PC-3 prostate 15.9% [100 µM] | SK-MEL-28 melanoma 41% [100 µM]

C/C(=C(\c1ccc(OCCN2CCCCCC2)cc1)c1ccc(OC(=O)Cc2ccccc2)cc1)c1ccc(Cl)cc1
inactive: DU-145 prostate 62.3% | MALME-3M melanoma 22.6% | MDA-MB-231 breast 35.1% | RXF 393 renal 21.1% | SF-268 CNS 49% | SF-539 CNS 46.9% | SNB-75 CNS 39.7% | SNB-19 CNS 63.1% | SK-MEL-5 melanoma 40.1%
active: K-562 leukemia -35.1% | SF-295 CNS 3.77% | UACC-257 melanoma 5.81% | M14 melanoma -53.1% | HCT-15 colon -15.5% | HT29 colon -8.13% | U251 CNS 8.22% | UACC-62 melanoma -5.48% | LOX IMVI melanoma -94.5% | SK-MEL-28 melanoma -27.3%

Nc1c(C(=O)Nc2cccc3ncccc23)sc2nc3c(cc12)C(=O)CCC3
inactive: DU-145 prostate 69.9% | K-562 leukemia 31.1% | MALME-3M melanoma 74.8% | MDA-MB-231 breast 58% | RXF 393 renal 29.3% | SF-268 CNS 71% | SF-295 CNS 21.3% | SF-539 CNS 51.8% | UACC-257 melanoma 41.6% | M14 melanoma 50.5% | HCT-15 colon 52.9% | HT29 colon 35.9% | SNB-75 CNS 43.7% | SNB-19 CNS 38% | U251 CNS 57.5% | SK-MEL-5 melanoma 30.3% | UACC-62 melanoma 17.8% | LOX IMVI melanoma 55% | SK-MEL-28 melanoma 49%

CCN(CC)CCN(CCN(CC)CC)c1ccccc1
inactive: DU-145 prostate 109% | K-562 leukemia 93% | MALME-3M melanoma 110% | MDA-MB-231 breast 89.6% | RXF 393 renal 90.8% | SF-268 CNS 97.7% | SF-295 CNS 111% | SF-539 CNS 87.6% | UACC-257 melanoma 93.1% | M14 melanoma 82.3% | HCT-15 colon 104% | HT29 colon 102% | SNB-75 CNS 79.1% | SNB-19 CNS 87.3% | U251 CNS 98.2% | SK-MEL-5 melanoma 97.7% | UACC-62 melanoma 89.4% | LOX IMVI melanoma 88.7% | SK-MEL-28 melanoma 108%

c1ccc2cc(Cn3c[n+](Cc4ccc5ccccc5c4)c4ccccc43)ccc2c1
active: K-562 leukemia -49.7% | MALME-3M melanoma -17.8% | MDA-MB-231 breast -54.1% | RXF 393 renal -56.5% | SF-268 CNS -30.5% | SF-295 CNS 6.18% | UACC-257 melanoma -38.6% | M14 melanoma -80.6% | HT29 colon -80.6% | SNB-75 CNS -7.06% | SNB-19 CNS -20.1% | U251 CNS -90.3% | SK-MEL-5 melanoma -98.1% | UACC-62 melanoma -70.1% | LOX IMVI melanoma -93.9% | SK-MEL-28 melanoma -28.9%
inactive: DU-145 prostate 15% | SF-539 CNS 17.7% | HCT-15 colon 53.6%

C=CC(C)(O)CC/C=C(\CO)C(=O)OC1C(C)OC(O[C@](C)(C=C)CC/C=C(\CO)C(=O)O[C@H]2C[C@@]3(C(=O)OC4OC(CO)C(O)C(O)C4OC4OC(C)C(OC5OC(CO)C(O)C5O)C(OC5OC(CO)C(O)C(O)C5O)C4O)C(CC2(C)C)C2=CCC4[C@@]5(C)CC[C@H](OC6OC(COC7OC(C)C(O)C(O)C7OC7OCC(O)C(O)C7O)C(O)C(O)C6NC(C)=O)C(C)(C)C5CC[C@@]4(C)[C@]2(C)C[C@H]3O)C(O)C1O (some centres undefined)
active: DU-145 prostate -91.2% | MALME-3M melanoma -56.2% | MDA-MB-231 breast -29.8% | RXF 393 renal -31.3% | SF-268 CNS -53.4% | SF-295 CNS -59.4% | SF-539 CNS 6.98% | UACC-257 melanoma -53.5% | M14 melanoma -34.1% | SNB-75 CNS -34.9% | SNB-19 CNS -54.1% | U251 CNS -84.5% | UACC-62 melanoma -11% | SK-MEL-28 melanoma -90.3%
inactive: K-562 leukemia 22.8% | HCT-15 colon 66.3% | HT29 colon 21.5% | SK-MEL-5 melanoma 74.6%

C/C(=N\O)C(=O)NCCCCCC(=O)Nc1ccccc1
inactive: DU-145 prostate 114% | K-562 leukemia 99.7% | MALME-3M melanoma 98.9% | MDA-MB-231 breast 100% | RXF 393 renal 121% | SF-268 CNS 100% | SF-295 CNS 101% | SF-539 CNS 107% | UACC-257 melanoma 98.6% | M14 melanoma 107% | HCT-15 colon 101% | HT29 colon 104% | SNB-75 CNS 88.2% | SNB-19 CNS 99.3% | U251 CNS 98.6% | SK-MEL-5 melanoma 91.7% | UACC-62 melanoma 94.3% | LOX IMVI melanoma 89.7% | SK-MEL-28 melanoma 114%

CCN(CC)CCOc1ccc(Nc2ncc3cc(-c4ccc(O)cc4)c(=O)n(C)c3n2)cc1
inactive: DU-145 prostate 85.5% | MDA-MB-231 breast 43.1% | SF-268 CNS 45% | SF-295 CNS 98.5% | UACC-257 melanoma 66.6% | M14 melanoma 57.5% | HCT-15 colon 19.7% | HT29 colon 14.8% | SNB-75 CNS 27.7% | SNB-19 CNS 62.4% | U251 CNS 53.9% | SK-MEL-5 melanoma 92.9% | UACC-62 melanoma 93.3% | SK-MEL-28 melanoma 55.7%
active: K-562 leukemia -53.5% | MALME-3M melanoma -43.8% | RXF 393 renal -5.94% | SF-539 CNS -1.13% | LOX IMVI melanoma -11.7%

COc1ccc(NC(=O)c2cccc(C3CCc4c(cc(OC)c(OC)c4OC)O3)c2)cc1 (centres undefined)
active: K-562 leukemia 6.79% | HT29 colon 6.06% | SK-MEL-5 melanoma 4.29%
inactive: DU-145 prostate 63.2% | MALME-3M melanoma 41.7% | MDA-MB-231 breast 31% | RXF 393 renal 53% | SF-268 CNS 50.2% | SF-295 CNS 23.9% | SF-539 CNS 18.9% | UACC-257 melanoma 46.5% | M14 melanoma 28.2% | HCT-15 colon 17.3% | SNB-75 CNS 13.1% | SNB-19 CNS 33.3% | U251 CNS 23.4% | UACC-62 melanoma 31.6% | LOX IMVI melanoma 28.7% | SK-MEL-28 melanoma 47%

Cc1[nH]c(C(=O)Nc2cccc(OC3CCNCC3)c2)c(Cl)c1Cl
active: K-562 leukemia 0.0646% | M14 melanoma -12.4% | HT29 colon -36.2% | UACC-62 melanoma -55.7% | SK-MEL-28 melanoma -63.5%
inactive: DU-145 prostate 88% | MALME-3M melanoma 27.2% | MDA-MB-231 breast 50.7% | RXF 393 renal 40.9% | SF-268 CNS 74.5% | SF-295 CNS 58.7% | SF-539 CNS 71.5% | UACC-257 melanoma 17.7% | HCT-15 colon 51% | SNB-75 CNS 82.3% | SNB-19 CNS 74.6% | U251 CNS 63.9% | SK-MEL-5 melanoma 85.5% | LOX IMVI melanoma 40.9%

COc1cc(C2C3=C(COC3=O)N(CCO)c3cc4c(cc32)OCCO4)cc(OC)c1OC (centres undefined)
active: DU-145 prostate -30.1% | K-562 leukemia 5.23% | MDA-MB-231 breast 9.38% | RXF 393 renal -8.9% | SF-295 CNS -5.17% | SF-539 CNS -25.4% | M14 melanoma -28.8% | HCT-15 colon 6.81% | HT29 colon -25.4% | SNB-75 CNS -5.04% | SNB-19 CNS 7.63% | U251 CNS 9.63% | SK-MEL-5 melanoma -30.9%
inactive: MALME-3M melanoma 53.7% | SF-268 CNS 26.8% | UACC-257 melanoma 42.5% | PC-3 prostate 14.3% | LOX IMVI melanoma 17.7% | SK-MEL-28 melanoma 42.8%
